The values that follow come from PubChem BioAssay (NCATS).

Structures are written as SMILES. Records with an inconclusive call do not appear. Calls of active or inactive are those of the source. Unless noted, calls follow the shape of the dose curve; as a rule, active = well fitted curve in the direction sought with a large enough effect; inconclusive = small, poorly fitted or top-dose-only effect, or another doubt; inactive = no such curve, though single readings can be large; an effect the other way counts as inactive or inconclusive.

The target in assay [1] is Estrogen receptor (Homo sapiens) (UniProt P03372). In words: qHTS assay for small molecule antagonists of estrogen receptor alpha signaling (AID 588513; active = well fitted curve in the direction sought with a large enough effect in the signal ratio, with a control signal flat, not every such curve was filed as active; the % refers to the signal ratio; also: % is scaled to controls: 0 for no effect and ±100 for the full control effect). To be noted: ER-alpha-UAS-bla HEK293, beta-lactamase ratio, antagonist mode; series mostly up to 76.9 µM. In outline:
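Antagonist-mode qHTS in ER-alpha-UAS-bla HEK 293 cells: compound titration, 0.5nM estradiol for 18 h, CCF4 fluorescence, Hill-derived IC50.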

For assay [2] the target is unchanged. As to the kind of experiment: qHTS assay for small molecule agonists of estrogen receptor alpha signaling (AID 588514; calls by dose curve;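 also: 0% = vehicle only and 100% = reference agonist; nearly all actives have a fitted effect of over 70% in size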). To be noted: ER-alpha-UAS-bla HEK293, beta-lactamase ratio, 18 h; series mostly up to 76.8 µM. In outline:
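Read-out: CCF4 fluorescence from a beta-lactamase reporter in ER-alpha-UAS-bla HEK 293 cells after 18 hrs of compound exposure at 37 C. Normalized to 20 nM 17-beta-estradiol (100%) and DMSO (0%).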

Assay [3] concerns the target Peroxisome proliferator-activated receptor gamma (Homo sapiens) (UniProt P37231). In words: qHTS assay for small molecule agonists of peroxisome proliferator-activated receptor gamma signaling (AID 588536; active = well fitted curve in the direction sought with a large enough effect in the signal ratio, with a control signal flat, not every such curve was filed as active; the % refers to the signal ratio;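 also: 0% = DMSO basal wells and 100% = rosiglitazone at 2 µM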). To be noted: HEK293 PPARg-UAS-bla, beta-lactamase ratio, 16 h, percent of rosiglitazone response, DMSO as zero; series mostly up to 76.7 µM. A digest of the protocol: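 Compound treatment: 16 h, 37 C, HEK293 GeneBLAzer cells. Detection: CCF4, 2 h RT. Values: Hill-fit EC50, efficacy as % of 2 uM rosiglitazone.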

Assay [4] in a line: qHTS assay for small molecule agonists of retinoid X receptor alpha signaling (AID 588544). To be noted: HEK293T RXRa-UAS-bla, beta-lactamase reporter, 18 h; 530 nm emission.
In assay [5] the target is Thyroid hormone receptor beta (Homo sapiens) (UniProt P10828). In words: qHTS assay for small molecule agonists of thyroid hormone receptor beta signaling (AID 588545; calls by dose curve;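 also: 0% = DMSO only and 100% = 10 nM T3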). The following applies: TR-UAS-bla GripTite HEK 293, beta-lactamase ratio, agonist mode, 18 h; series mostly up to 76.7 µM. A digest of the protocol: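 Efficacy and EC50 values derive from Hill fits of qHTS titration data, normalized to 10 nM T3 and DMSO-only wells. HEK 293 reporter cells were stimulated for 18 hrs at 37 C, with beta-lactamase activity measured by CCF4 fluorescence.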

The nature of assay [6]: qHTS assay for small molecule antagonists of retinoid X receptor alpha signaling (AID 588546; active = well fitted inhibition curve with a large enough effect in the signal ratio, with a control signal flat, not every such curve was filed as active; the % refers to the signal ratio;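 also: cells stimulated with 9-cis-retinoic acid as agonist; % is scaled to controls: 0 for no effect and ±100 for the full control effect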). The following applies: HEK293T RXRa-UAS-bla, beta-lactamase ratio, antagonist mode; measured here: W530 green channel, cytotoxicity proxy. In outline:
(§1)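 Beta-lactamase reporter inhibition, read as CCF4 fluorescence ratio (ex 405, em 460/530 nm) after 2 h at RT. HEK293T UAS-bla cells, 2500/well, were stimulated with 9-cis-RA at 500 or 100 nM final alongside test compound for 18 h at 37 C.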

The target of assay [7] is Retinoic acid receptor RXR-alpha (Homo sapiens) (UniProt P19793). Described as above. The following applies: HEK293T RXRa-UAS-bla, beta-lactamase ratio, antagonist mode. A digest of the protocol: as §1
Assay [8] deals with Thyroid hormone receptor beta (Homo sapiens) (UniProt P10828). As to the kind of experiment: qHTS assay for small molecule antagonists of thyroid hormone receptor beta signaling (AID 588547; active = well fitted inhibition curve with a large enough effect in the signal ratio, with a control signal flat, not every such curve was filed as active; the % refers to the signal ratio;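 also: cells stimulated with 0.4 nM T3 agonist during compound exposure; % is scaled to controls: 0 for no effect and ±100 for the full control effect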). The following applies: TR-UAS-bla HEK293, beta-lactamase ratio, antagonist mode, 18 h. In outline: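 TR-UAS-bla GripTite HEK293 cells in 2% charcoal/dextran FBS medium; compounds 0.59 nM to 92 uM with T3 at 0.4nM final, 18 h at 37 C. Beta-lactamase read by CCF4 fluorescence (460/530 nm); Hill fits gave IC50 and efficacy.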

The nature of assay [9]: qHTS assay for small molecule activators of the p53 signaling pathway (AID 651743; active = well fitted activation curve with a large enough effect in the signal ratio, not every such curve was filed as active; the % refers to the signal ratio; also: % of control where 0% means no effect). The following applies: HCT-116 p53RE-bla, beta-lactamase FRET ratio, 16 h; activation: stronger effect = higher value. A digest of the protocol:
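Reporter: beta-lactamase driven by p53 response elements, stably integrated in HCT-116 cells. Cells seeded at 4,000/well, 5 h preincubation, compound (DMSO) 16 h at 37 C; B/G FRET substrate 2 h RT; fluorescence intensity read.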

Assay [10] can be described thus: qHTS assay for environmental chemicals that activate the Aryl hydrocarbon Receptor (AhR) signaling pathway (AID 651777). Also: % of control where 0% means no effect; nearly all actives have a fitted effect of over 15% in size. The following applies: 1A2-DRE human hepatoma cells, luciferase, 24 h; activation: stronger effect = higher value. A digest of the protocol:
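Luminescence (One-Glo, 30 min, room temperature) reports AhR-driven luciferase in stably transfected human hepatoma cells bearing DRE and CYP1A2 promoter. Cells (1,200/well) were treated with compound for 24 hr at 37 C in qHTS format.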

Assay [11] addresses Peroxisome proliferator-activated receptor alpha (Homo sapiens) (UniProt Q07869). As to the kind of experiment: qHTS assay for small molecule agonists of the peroxisome proliferator-activated receptor alpha (PPARalpha) signaling pathway (AID 651778). Also: % of control where 0% means no effect. To be noted: PathHunter PPARalpha complementation, chemiluminescence, 6 h; max response: stronger effect = higher value. A digest of the protocol: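 Enzyme-fragment complementation assay in which ligand-bound PPARalpha translocates and forms an active enzyme that generates chemiluminescence. Cells were plated overnight, exposed to compound for 6 hr at 37 C, and then given detection reagent for 60 min at room temperature.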

Assay [12] in a line: qHTS assay for small molecule agonists of the antioxidant response element (ARE) signaling pathway measured by Nrf2-dependant transcriptional activity (AID 720636; active = well fitted curve in the direction sought with a large enough effect in the repeat runs; an effect the other way counts as inactive or inconclusive; also: % of control where 0% means no effect). The following applies: ARE-luc HepG2, Nrf2 luciferase reporter, 16 h; series mostly up to 92.4 µM. In outline:
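Nrf2-dependent transcription read as ONE-Glo luciferase signal from ARE-luc HepG2 reporter cells after 16 hr compound treatment at 37 C, 5% CO2, in assay medium with 1% dialyzed FBS.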

Assay [13] can be described thus: qHTS assay for small molecule agonists of the antioxidant response element (ARE) signaling pathway measured by Nrf2-dependant transcriptional activity - cell viability counter screen (AID 720653; active = well fitted curve in the direction sought with a large enough effect in the repeat runs; an effect the other way counts as inactive or inconclusive; also: % is scaled to controls: 0 for no effect and ±100 for the full control effect). The following applies: ARE-bla HepG2 viability, CellTiter-Glo ATP luminescence, 16 h; max response: stronger effect = lower value. In outline: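 ARE-bla HepG2 cells treated with compounds for 16 h at 37C; this counter screen measures viability as intracellular ATP by CellTiter-Glo luminescence after 30 min at room temperature.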

The nature of assay [14]: qHTS assay for cell viability of HEK293 cells (AID 743288). Also: % is scaled to controls: 0 for no effect and ±100 for the full control effect; nearly all actives have a fitted effect of over 50% in size. To be noted: ATP luminescence (CellTiter-Glo), 18 h; max response: stronger effect = lower value. In outline: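 HEK293, 18 h, 37 C, ATP luminescence. Cells at 2,000/well were allowed at least 5 h to settle before dosing; CellTiter-Glo developed 30 min at RT.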
Assay [15] can be described thus: qHTS assay for cell viability of the p53RE-bla HCT-116 cell line (AID 743292). Also: % is scaled to controls: 0 for no effect and ±100 for the full control effect; nearly all actives have a fitted effect of over 55% in size. The following applies: p53RE-bla HCT-116 viability, ATP luminescence, 16 h; series mostly up to 95 µM. In outline: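 ATP-based luminescent viability (CellTiter-Glo, 30 min RT) after 16 h compound treatment at 37 C of p53RE-bla HCT-116 cells, seeded at 4,000 cells/well and rested 5 h before dosing.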

Assay [16] deals with Nuclear receptor subfamily 1 group I member 2 (Rattus norvegicus) (UniProt Q9R1A7). As to the kind of experiment: qHTS assay for small molecule activators of the rat pregnane X receptor (rPXR) signaling pathway (AID 651751; call rule not given here; also: 0% is about no effect). The following applies: rPXR reporter cells, luciferase (One-Glo), 24 h.
Assay [17] in a line: qHTS assay for small molecule activators of the human pregnane X receptor (PXR) signaling pathway (AID 720659; call rule not given here; also: 0% is about no effect). The following applies: DPX-2 HepG2 CYP3A4-luciferase, 24 h; series mostly up to 92.3 µM.
The target of assay [18] is Glucocorticoid receptor (Homo sapiens) (UniProt P04150). In words: qHTS assay for small molecule agonists of glucocorticoid receptor signaling (AID 588532; active = well fitted curve in the direction sought with a large enough effect in the signal ratio, with a control signal flat; the % refers to the signal ratio;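 also: 100% = dexamethasone at 0.1 µM and 0% = DMSO only wells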). The following applies: HeLa MMTV-bla, beta-lactamase ratio, agonist, 18 h; stronger effect = higher value; percent of dexamethasone control, DMSO zero. In outline:
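Cells were plated and rested 3-5 h at 37 C, compounds were added in titration and incubated 18 h, then CCF4 substrate was loaded for 2 h at RT before reading blue/green fluorescence. EC50 came from Hill-equation fitting.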

Assay [19] is described as follows: qHTS assay for small molecule antagonists of peroxisome proliferator-activated receptor delta signaling (AID 588535; active = well fitted inhibition curve with a large enough effect in the signal ratio, with a control signal flat, not every such curve was filed as active; the % refers to the signal ratio;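 as to max response: cells co-treated with a PPAR-delta agonist as stimulator during compound exposure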). The following applies: HEK293T PPARd-UAS-bla, beta-lactamase FRET ratio, 18 h; 460 nm channel. A digest of the protocol:
(§2)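 Beta-lactamase reporter read-out (405 nm excitation, 460/530 nm emission) after CCF4 loading for 2 hrs at RT. HEK293T PPAR-delta-UAS-bla cells, 2% charcoal/dextran FBS, compounds for 18 hrs at 37 C. Hill fit gave IC50 and efficacy.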

The target in assay [20] is Peroxisome proliferator-activated receptor delta (Homo sapiens) (UniProt Q03181). The assay is described as above. The following applies: HEK293T PPARd-UAS-bla, beta-lactamase FRET ratio, 18 h; series mostly up to 76.7 µM. In outline:
as §2

Peroxisome proliferator-activated receptor gamma (Homo sapiens), sequence (P37231 whole entry, looked up): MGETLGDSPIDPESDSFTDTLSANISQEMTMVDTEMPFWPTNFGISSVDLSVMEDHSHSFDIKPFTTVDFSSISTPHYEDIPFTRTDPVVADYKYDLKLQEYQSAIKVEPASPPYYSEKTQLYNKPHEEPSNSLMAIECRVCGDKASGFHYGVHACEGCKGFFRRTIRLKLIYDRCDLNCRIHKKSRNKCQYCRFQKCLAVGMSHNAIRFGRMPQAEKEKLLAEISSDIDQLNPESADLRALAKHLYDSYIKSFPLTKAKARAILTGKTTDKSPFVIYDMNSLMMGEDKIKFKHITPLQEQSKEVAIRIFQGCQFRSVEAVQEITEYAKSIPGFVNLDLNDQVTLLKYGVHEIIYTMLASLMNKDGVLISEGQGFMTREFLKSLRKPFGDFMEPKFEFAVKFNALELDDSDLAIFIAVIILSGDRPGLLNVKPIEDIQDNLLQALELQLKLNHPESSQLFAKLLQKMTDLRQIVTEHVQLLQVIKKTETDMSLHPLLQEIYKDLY
Estrogen receptor (Homo sapiens), sequence (P03372 whole entry, looked up): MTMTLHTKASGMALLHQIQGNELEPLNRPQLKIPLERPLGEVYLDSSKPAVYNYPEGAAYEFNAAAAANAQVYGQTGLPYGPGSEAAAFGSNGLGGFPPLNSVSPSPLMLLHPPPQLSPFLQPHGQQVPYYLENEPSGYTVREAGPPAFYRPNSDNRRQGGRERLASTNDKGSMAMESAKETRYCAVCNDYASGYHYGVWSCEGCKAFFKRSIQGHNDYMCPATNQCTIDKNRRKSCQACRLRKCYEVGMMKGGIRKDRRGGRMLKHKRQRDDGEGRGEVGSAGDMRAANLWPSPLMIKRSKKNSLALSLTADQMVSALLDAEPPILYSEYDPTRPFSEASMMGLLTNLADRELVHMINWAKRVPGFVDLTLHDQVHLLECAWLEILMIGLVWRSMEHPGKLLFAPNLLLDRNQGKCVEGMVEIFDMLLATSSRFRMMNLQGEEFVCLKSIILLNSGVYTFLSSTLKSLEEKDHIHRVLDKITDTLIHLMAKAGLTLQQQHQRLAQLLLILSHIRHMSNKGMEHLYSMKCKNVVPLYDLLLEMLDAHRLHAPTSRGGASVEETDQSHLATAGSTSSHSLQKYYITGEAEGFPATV
Nuclear receptor subfamily 1 group I member 2 (Rattus norvegicus), sequence (Q9R1A7 whole entry, looked up): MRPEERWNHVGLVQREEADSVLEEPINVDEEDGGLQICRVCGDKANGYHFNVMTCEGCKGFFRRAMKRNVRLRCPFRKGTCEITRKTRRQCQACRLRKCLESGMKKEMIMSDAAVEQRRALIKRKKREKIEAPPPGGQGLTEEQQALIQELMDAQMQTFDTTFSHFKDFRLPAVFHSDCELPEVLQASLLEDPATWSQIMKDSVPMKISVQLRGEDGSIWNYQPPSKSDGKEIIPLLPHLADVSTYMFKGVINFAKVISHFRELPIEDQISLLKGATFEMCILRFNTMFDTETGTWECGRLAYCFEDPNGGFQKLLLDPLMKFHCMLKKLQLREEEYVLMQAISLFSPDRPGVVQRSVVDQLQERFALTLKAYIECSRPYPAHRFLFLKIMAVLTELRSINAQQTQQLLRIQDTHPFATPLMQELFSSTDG
Thyroid hormone receptor beta (Homo sapiens), sequence (P10828 whole entry, looked up): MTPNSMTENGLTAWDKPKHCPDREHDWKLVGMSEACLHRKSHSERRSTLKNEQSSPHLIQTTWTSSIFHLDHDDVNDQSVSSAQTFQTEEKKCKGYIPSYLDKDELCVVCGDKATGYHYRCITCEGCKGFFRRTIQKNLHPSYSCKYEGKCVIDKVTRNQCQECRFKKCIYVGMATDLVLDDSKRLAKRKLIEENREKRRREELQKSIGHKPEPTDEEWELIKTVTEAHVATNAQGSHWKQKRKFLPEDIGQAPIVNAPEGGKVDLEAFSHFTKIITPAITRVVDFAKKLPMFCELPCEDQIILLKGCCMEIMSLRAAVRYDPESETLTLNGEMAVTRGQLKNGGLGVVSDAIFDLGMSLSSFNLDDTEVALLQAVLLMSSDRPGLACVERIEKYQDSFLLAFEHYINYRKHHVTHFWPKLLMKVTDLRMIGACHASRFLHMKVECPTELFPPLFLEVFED
Peroxisome proliferator-activated receptor alpha (Homo sapiens), sequence (Q07869 whole entry, looked up, the tested form may be a part): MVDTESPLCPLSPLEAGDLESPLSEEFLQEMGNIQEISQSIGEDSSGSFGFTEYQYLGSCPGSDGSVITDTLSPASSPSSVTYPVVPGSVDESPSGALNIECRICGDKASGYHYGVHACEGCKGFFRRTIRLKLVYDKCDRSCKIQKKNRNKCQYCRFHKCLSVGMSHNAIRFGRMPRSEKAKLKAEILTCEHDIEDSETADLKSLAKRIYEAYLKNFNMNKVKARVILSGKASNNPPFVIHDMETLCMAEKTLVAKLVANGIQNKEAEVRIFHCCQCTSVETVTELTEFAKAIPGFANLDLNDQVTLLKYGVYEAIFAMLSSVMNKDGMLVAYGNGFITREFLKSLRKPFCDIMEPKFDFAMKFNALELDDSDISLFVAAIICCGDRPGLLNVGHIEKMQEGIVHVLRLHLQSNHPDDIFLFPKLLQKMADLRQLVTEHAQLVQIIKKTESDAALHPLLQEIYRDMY
Retinoic acid receptor RXR-alpha (Homo sapiens), sequence (P19793 whole entry, looked up): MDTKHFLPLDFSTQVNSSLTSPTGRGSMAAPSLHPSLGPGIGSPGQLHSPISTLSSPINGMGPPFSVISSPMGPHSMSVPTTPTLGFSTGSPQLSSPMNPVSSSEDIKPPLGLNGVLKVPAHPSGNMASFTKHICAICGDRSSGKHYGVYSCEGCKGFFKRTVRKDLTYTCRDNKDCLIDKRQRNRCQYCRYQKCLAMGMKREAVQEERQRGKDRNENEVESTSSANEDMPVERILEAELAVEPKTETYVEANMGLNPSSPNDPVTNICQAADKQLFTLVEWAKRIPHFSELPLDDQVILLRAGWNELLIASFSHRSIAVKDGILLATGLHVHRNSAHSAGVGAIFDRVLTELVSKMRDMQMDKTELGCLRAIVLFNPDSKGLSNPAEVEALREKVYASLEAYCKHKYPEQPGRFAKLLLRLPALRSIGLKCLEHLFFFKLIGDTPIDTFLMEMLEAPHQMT
Peroxisome proliferator-activated receptor delta (Homo sapiens), sequence (Q03181 whole entry, looked up): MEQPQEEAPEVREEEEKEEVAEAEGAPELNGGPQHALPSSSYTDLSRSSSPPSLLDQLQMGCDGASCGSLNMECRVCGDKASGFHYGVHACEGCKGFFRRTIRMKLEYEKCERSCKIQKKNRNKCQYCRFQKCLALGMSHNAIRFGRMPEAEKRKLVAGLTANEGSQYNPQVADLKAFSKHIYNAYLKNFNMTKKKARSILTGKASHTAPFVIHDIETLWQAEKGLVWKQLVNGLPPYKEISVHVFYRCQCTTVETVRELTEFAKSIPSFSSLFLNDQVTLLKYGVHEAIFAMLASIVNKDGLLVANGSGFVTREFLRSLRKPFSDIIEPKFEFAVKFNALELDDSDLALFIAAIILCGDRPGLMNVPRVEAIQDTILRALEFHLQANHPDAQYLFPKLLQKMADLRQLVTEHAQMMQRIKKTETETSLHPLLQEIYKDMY
Glucocorticoid receptor (Homo sapiens), sequence (P04150 whole entry, looked up): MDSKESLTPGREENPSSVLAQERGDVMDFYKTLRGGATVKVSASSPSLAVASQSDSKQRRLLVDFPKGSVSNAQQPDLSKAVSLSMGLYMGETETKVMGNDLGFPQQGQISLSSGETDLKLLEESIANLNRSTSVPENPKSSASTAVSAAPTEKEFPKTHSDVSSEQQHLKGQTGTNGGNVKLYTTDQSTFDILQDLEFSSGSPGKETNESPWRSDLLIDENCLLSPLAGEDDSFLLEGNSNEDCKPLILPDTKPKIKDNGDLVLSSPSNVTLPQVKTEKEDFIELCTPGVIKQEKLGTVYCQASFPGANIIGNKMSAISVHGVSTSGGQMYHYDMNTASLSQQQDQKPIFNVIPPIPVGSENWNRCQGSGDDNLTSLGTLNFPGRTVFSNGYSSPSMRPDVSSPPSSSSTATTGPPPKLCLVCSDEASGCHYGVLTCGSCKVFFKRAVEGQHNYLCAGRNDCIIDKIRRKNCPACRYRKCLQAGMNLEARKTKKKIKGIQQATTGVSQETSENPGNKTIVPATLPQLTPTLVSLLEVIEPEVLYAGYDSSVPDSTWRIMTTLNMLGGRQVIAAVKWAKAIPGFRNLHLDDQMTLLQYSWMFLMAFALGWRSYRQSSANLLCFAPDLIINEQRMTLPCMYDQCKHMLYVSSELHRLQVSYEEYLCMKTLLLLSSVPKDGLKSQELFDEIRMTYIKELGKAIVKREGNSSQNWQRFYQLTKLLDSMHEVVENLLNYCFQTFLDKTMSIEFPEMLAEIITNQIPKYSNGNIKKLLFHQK

As to `Brc1ccc(Br)c(Br)c1`, the Potency entry in assay [1], in assay [2], in assay [5], in assay [12] and in [15] was “inactive” in each case. In addition, the result in assay [3] and in [17] was inactive. Besides, the max response in assay [4] is 0.274%; in assay [6], -16.3%; in assay [7], -14.6% (inactive); in assay [11], -4.16% (inactive); in assay [13], -18% (inactive); in [14] it was -15.6% (inactive). The max response in assay [16] is -1.74% (inactive). Besides, the activity change % (negative = inhibition) in assay [8] was -13.9% (inactive). The activation is -2.82% (inactive) in [9] and 2.73% (inactive) in assay [10].

Turning to `Cc1ccc(Cl)cc1Cl`, the Potency entry in [1], in [5], in [12] and in assay [15] was “inactive” each time. In addition, the values for the activation in assay [18], in [9] and in assay [10] were -2.65% (inactive), 1.63% (inactive) and 1.78% (inactive), respectively. Moreover, the max response is -6.55% in [6]; -30.4% (inactive) in [7]; -0.243% (inactive) in [11]; 7.57% (inactive) in assay [13]; -8.46% (inactive) in [14]; 1.69% (inactive) in assay [16]. In assay [8], the activity change % (negative = inhibition) was -1.13% (inactive). In assay [17], the compound was called inactive.

In the case of `C=C(C)C(=O)OCCC[Si](OC)(OC)OC`, the Potency result in assay [1], in assay [20], in [5], in assay [12] and in [15] was “inactive” throughout. Further, the max response in assay [19] is 51.6%; in [4] it was -14.5%; in assay [6] it was -3.97%; in [7], -21.4% (inactive); in assay [11], -1.45% (inactive); in assay [13] it was -0.904% (inactive). Besides, the results for the max response in [14] and in assay [16] were -1.87% (inactive) and -1.68% (inactive), respectively. Further, the outcome in assay [3] was inactive. Further, in assay [8], the activity change % (negative = inhibition) was 2.39% (inactive). The values for the activation in [9] and in [10] were -1.41% (inactive) and -2.37% (inactive), respectively.

Consider `CCCCCCCCCCCCCCCCN(C)C`, for which the Potency result in [1], in assay [20], in assay [12] and in [15] was “inactive” throughout. For the same compound, the figures for the activation in assay [18], in assay [9] and in [10] were -11.7% (inactive), -1.17% (inactive) and 0.752% (inactive), respectively. Also, the max response is -16.5% in assay [19]; -18.2% in assay [4]; -9.65% in assay [6]; -24.8% (inactive) in [7]; -0.399% (inactive) in [11]; -13% (inactive) in assay [13]. In addition, the values for the max response in [14] and in assay [16] were -6.67% (inactive) and 2.85% (inactive), respectively. Further, the result in [17] was inactive.

With `C[Si]1(C)N[Si](C)(C)N[Si](C)(C)N1`, the Potency result in assay [1], in assay [2], in assay [5], in assay [12] and in [15] was “inactive” each time. Besides, the result in assay [3] and in assay [17] was inactive. Besides, the max response in assay [4] is -6.42%; in assay [6], -13.1%; in assay [7], -7.51% (inactive); in assay [11], -0.733% (inactive); in assay [13], -8.08% (inactive); in [14], -3.76% (inactive). In assay [16], the max response was 1.59% (inactive). For the same compound, the activity change % (negative = inhibition) in assay [8] was 17.9% (inactive). In addition, in assay [9], the activation was -5.2% (inactive).
